# Screens deposited in PubChem BioAssay by National Center for Advancing Translational Sciences (NCATS).
# TDP1 cell CPT: qHTS for Inhibitors of human tyrosyl-DNA phosphodiesterase 1 (TDP1): qHTS in cells in presence of CPT. 420,000 tested, 12% active. AID 686979, 2013. Potency, µM (top dose mostly 46.2 µM), inactives show top-dose activity change, negative = growth inhibition, hits mostly inhibitors. chicken DT40 Tdp1-/-;hTDP1 cells + 20 nM CPT, ATP luminescence, 48 h; also: nearly all actives have a fitted effect of over 55% in size
#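 Chicken DT40 Tdp1-/- cells complemented with human TDP1, 400 cells/well, exposed to compounds plus 20 nM camptothecin for at least 48 h at 37 C; viability read as ATP content by CellTiter-Glo luminescence.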
# Gal4-VP16 FLuc: VP16 counterscreen qHTS for inhibitors of ROR gamma transcriptional activity; Drosophila S2 Gal4-VP16 UAS-luciferase, luminescence, 20 h; Potency, µM (titrated, usually from 53.6 µM), inactives show top-dose activity, negative = inhibition, usual class: inhibitors; 310,000 tested, 3.5% active; AID 2546, 2010;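 also: Gal4-VP16 expression switched on by copper sulfate through the metallothionein promoter; nearly all actives have a fitted effect of over 50% in size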
# TDP1 cell noCPT: qHTS for Inhibitors of human tyrosyl-DNA phosphodiesterase 1 (TDP1): qHTS in cells in absence of CPT. 420,000 tested, 15% active. AID 686978, 2013. DT40 Tdp1-/- hTDP1 cells, no CPT, ATP luminescence, 48 h. Potency, µM (series often up to 46.2 µM), inactives show at the top dose activity change, negative = growth inhibition, usual class: inhibitors; also: nearly all actives have a fitted effect of over 55% in size
#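 Stably hTDP1-transfected Tdp1-null chicken DT40 cells were treated with library compounds minus camptothecin and grown for at least 48 hr at 37 °C, after which cellular ATP was quantified by luminescence.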
# TDP1 inh: qHTS Assay for Inhibitors of Tyrosyl-DNA Phosphodiesterase (TDP1). Tyrosyl-DNA phosphodiesterase 1 (Homo sapiens), Q9NUW8. Potency, µM (doses to about 130 µM), for the others: top-dose activity change, negative = inhibition, actives largely listed as inhibitors. recombinant TDP1, AlphaScreen DNA substrate cleavage. 350,000 tested, 0.28% active; also: nearly all actives have a fitted effect of over 40% in size
# Target sequence (Q9NUW8 whole entry, looked up): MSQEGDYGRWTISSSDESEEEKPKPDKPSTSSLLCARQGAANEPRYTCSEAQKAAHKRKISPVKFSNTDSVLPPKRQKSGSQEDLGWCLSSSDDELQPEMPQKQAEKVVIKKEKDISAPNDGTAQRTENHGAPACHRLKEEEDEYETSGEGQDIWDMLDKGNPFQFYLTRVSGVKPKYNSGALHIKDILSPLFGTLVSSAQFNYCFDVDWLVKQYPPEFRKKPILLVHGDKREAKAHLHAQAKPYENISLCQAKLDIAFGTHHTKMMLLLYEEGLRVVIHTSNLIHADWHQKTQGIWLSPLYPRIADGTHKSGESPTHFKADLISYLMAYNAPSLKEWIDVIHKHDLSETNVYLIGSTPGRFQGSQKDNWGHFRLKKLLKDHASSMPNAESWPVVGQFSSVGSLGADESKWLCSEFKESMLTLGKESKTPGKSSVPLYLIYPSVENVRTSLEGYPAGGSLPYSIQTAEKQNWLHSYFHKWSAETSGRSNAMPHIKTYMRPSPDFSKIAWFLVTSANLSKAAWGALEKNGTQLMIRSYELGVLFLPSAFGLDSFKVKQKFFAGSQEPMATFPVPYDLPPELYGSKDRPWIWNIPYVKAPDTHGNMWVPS
#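 Signal: AlphaScreen proximity between streptavidin donor and anti-FITC acceptor beads on intact substrate. Reaction: Tdp1 1 nM, substrate 15 nM final, 5 min RT after 15 min compound preincubation.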
# RORg inh: qHTS for inhibitors of ROR gamma transcriptional activity; Drosophila S2 Gal4-RORgamma UAS-luciferase reporter, 20 h; Potency, µM (doses to about 53.6 µM), for the others: at the highest dose activity change, negative = inhibition, hits mostly inhibitors; AID 2551, 2010; 310,000 tested, 5.4% active; also: nearly all actives have a fitted effect of over 60% in size
#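 In this cell-based reporter format, copper sulfate (700 uM final) drives Gal4–ROR gamma fusion expression from a metallothionein promoter in Drosophila Schneider cells; compounds preincubated 1 hr, reporter read after 20 hr at ambient temperature.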
# An asterisk follows results filed as active; ? = inconclusive; . = not tested or not shown; [ ] = dose if it differs, or a comment. Only some compounds are listed: those with a hit (about 19% of all), similar ones and a draw of the others. Calls follow the shape of the dose curve; as a rule, active = well fitted curve in the direction sought with a large enough effect; inconclusive = small, poorly fitted or top-dose-only effect, or another doubt; inactive = no such curve, though single readings can be large; an effect the other way counts as inactive or inconclusive. % is scaled to controls: 0 for no effect and ±100 for the full control effect; potency is read from the fitted curve at half-maximal effect.
SMILES,TDP1 cell CPT,Gal4-VP16 FLuc,TDP1 cell noCPT,TDP1 inh,RORg inh
O=C(NCC(c1cccnc1)N1CCc2ccccc21)c1cccc(Br)c1 (configuration not stated),?,.,13µM*,5%,.
O=C(Cc1ccccc1)NNC(=S)NC(=O)c1cccnc1,-26%,-8%,-16%,3%,-32%
COCc1cc(C)n(CC(=O)N/N=C/c2ccc(-c3ccc(Cl)c(C(=O)O)c3)o2)c(=O)c1C#N,-9%,-5%,-25%,.,3%
CCc1ccc(CNC(=O)C2CCN(S(=O)(=O)N3CCC(C)CC3)CC2)cc1,?,-11%,26µM*,3%,1%
COC(=O)c1ccc2nc(-c3ccc(OC)c(OC)c3)c(CC3CCCCC3)n2c1,?,.,18µM*,.,.
CC(=O)c1ccc(N2CCN(C(=O)c3ccc(Cn4c(=O)[nH]c5ccccc5c4=O)cc3)CC2)cc1,10µM*,.,16µM*,4%,.
O=C(CCN1CCN(c2ccc(Cl)cc2)CC1)Nc1nccs1,?,0%,-25%,-5%,19%
Cc1cccc(NC(=O)CC2SC(=O)N(c3ccccc3)C2=O)c1 (configuration not stated),4.6µM*,?,5.2µM*,5%,?
S=C(NCc1ccccc1Cl)NC1CCCC1,?,8.9µM*,?,3%,6.3µM*
CCN(CC)S(=O)(=O)c1cccc(-c2nnc(SCCOc3ccccc3C)o2)c1,?,.,?,-1%,-17%[0.365 µM]
COc1ccc(N2CCN(C(=O)Cc3coc4cc(C)ccc34)CC2)cc1,0%,7%,-9%,6%,20%
O=c1c2[nH]c3ccccc3c2ncn1CCC1=CCCCC1,-3%,-3%,-8%,-1%,44%
CCN(CC)c1cc(C)c2cc(NC(=O)c3cccc(F)c3)ccc2n1,?,.,23µM*,12%,.
CCCCn1nnnc1C(c1ccccc1)N1CCN(c2ccc(C)cc2)CC1 (configuration not stated),?,.,18µM*,.,.
N#Cc1ccc(NC(=S)Nc2ccccc2)cc1,?,-2%,15µM*,4%,-17%
Cc1ccc(Sc2ncnc3onc(C)c23)cc1,?,22µM*,21µM*,-6%,10µM*
CCc1cc2c(=O)c(-c3nc4ccccc4n3C)c(C(C)C)oc2c(CN2CCN(C)CC2)c1O,7.3µM*,3%,12µM*,7%,11%
CSc1nc(N2CCOCC2)c2c3c(sc2n1)CCCC3,?,-2%,13µM*,-2%,-21%
CCc1cccc(NC(=O)Cn2c(=O)n(CC3CCC(C(=O)NCCc4ccccc4)CC3)c(=O)c3ccccc32)c1 (configuration not stated),21µM*,.,13µM*,-8%,.
COc1ccc(C(=O)NC2CCCc3c2cnn3-c2cc(F)cc(F)c2)c(OC)c1OC (configuration not stated),16µM*,-4%,15µM*,2%,4%
O=C(Nc1cc(F)ccc1F)N1CCN(c2ccnc3cc(Cl)ccc23)CC1,4.1µM*,13µM*,5.2µM*,.,53%
Cc1ccc(NC(=O)CSc2nc3nccnc3c(=O)n2CCc2c[nH]c3ccccc23)cc1C,13µM*,.,12µM*,3%,.
CCc1nc2nc(C)c(NS(=O)(=O)c3ccc(F)cc3)c(=O)n2[nH]1,9%,-6%,-6%,3%,1%
COC(=O)CSc1nc2c(c(=O)n(C)c(=O)n2C)n1CCC(C)C,-7%,5%,-7%,8%,8%
COc1ccc(C(=O)Nc2cccc(-c3ccc4nncn4n3)c2)cc1OC,?,-8%,-30%,2%,17%
SMILES,TDP1 cell CPT,Gal4-VP16 FLuc,TDP1 cell noCPT,TDP1 inh,RORg inh
COc1cc(CCCN2C(N)=NC[C@@H]2Cc2ccc(O)cc2)cc(OC)c1OC,-5%,-8%,-11%,5%,6%
CCCC(=O)NC(C)c1nc2ccccc2n1Cc1ccccc1 (configuration not stated),-17%,.,?,0%,.
Cc1ccc(-n2ncc3c(NC4CCCCCC4)ncnc32)cc1Cl,?,.,?,5%,.
CCN(CC)CCCNC(=O)C1c2ccccc2C(=O)N(C)C1c1ccc(OC)cc1 (configuration not stated),-8%,-7%,2.3µM*,2%,6%
CC(C)COC(=O)N1CCCCC1c1cc(C(=O)NCc2ccc(F)cc2)no1 (configuration not stated),?,.,21µM*,.,.
CC(C)(Cc1ccccc1)NC(=O)C(=O)c1cn(CC(=O)N2CCOCC2)c2ccccc12,-28%,1%,-23%,6%,3%
CCCS(=O)(=O)N1CCN(CC2CC=CCC2)CC1 (configuration not stated),-13%,-6%,-5%,-6%,4%
COCCCNC(=S)NNC(=S)Nc1ccccc1,11%,-8%,-18%,-4%,?
CC(=O)c1ccc(NC(=S)N2CCCC(CO)C2)cc1 (configuration not stated),4%,-14%,-10%,3%,-43%
COC(CNC(=O)CNC(=S)N(Cc1ccccc1)Cc1cccs1)OC,9%,0%,-28%,-2%,-4%
O=C(CC1Sc2ncnn2C1=O)Nc1ccccc1 (configuration not stated),7.3µM*,3%,15µM*,.,?
CN(C)c1ccc(/C=C/c2ccc3ccccc3[n+]2[O-])cc1,20µM*,.,13µM*,.,.
CC(=O)Nc1ccc(NC(=S)Nc2ccc(F)cc2)cc1,-2%,-2%,10%,-3%,-26%
O=C(Nc1cccc(C(=O)OCc2cc(=O)n3nc(C4CC4)sc3n2)c1)c1ccccc1,-26%,.,-17%,-4%,.
O=S(=O)(c1ccccc1Cl)N1CCCC1c1nc(-c2ccc(Cl)cc2)no1 (configuration not stated),?,-4%,?,3%,34%
O=C(NCc1cccnc1)C1CCN(S(=O)(=O)c2cccc(C(F)(F)F)c2)CC1,0%,.,-13%,1%,.
COc1cccc(/C=N/NC(=O)c2c(C)nc3ccc(Br)cn23)c1O,4.6µM*,2.5µM*,3.3µM*,56µM*,2.5µM*
Cc1ccc(C(O)CN2C3=NCCN3c3ccccc32)cc1 (configuration not stated),23µM*,-13%,16µM*,10%,-17%
COCCN(C(=O)COC(=O)c1cccnc1Cl)c1c(N)n(Cc2ccccc2)c(=O)[nH]c1=O,14%,.,-7%,2%,.
